The list is not random: actives were taken first. Their share in the collection is about 19%.
HepG2 tox = HepG2 cytotoxicity, counter-screen for TGF-b inhibitors; HepG2 CAGA-GFP viability, ATP luminescence, 18 h; Potency, µM (top dose mostly 46.1 µM), inactives show top-dose activity change, negative = cytotoxicity, actives largely listed as cytotoxic; actives 0.76% (n = 410,000); further: potency means the concentration at half of the fitted maximal effect
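CellTiter-Glo luminescence gave cytotoxicity after 18 hours at 37 degrees C. The cells were HepG2 CAGA-GFP in 1% FBS DMEM, stimulated with 500 pg/mL TGF-beta after compound addition. %Activity was normalised to no-cell wells (complete cell-killing) and DMSO (no toxicity), and curves were fitted and classified.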
S-ASM inh = blocks human secretory acid sphingomyelinase; placental ASM, HMU-PC fluorogenic substrate, 60 min; Potency, µM (series often up to 57.5 µM), for inactives: at the top dose activity change, negative = inhibition, hits mostly inhibitors; actives 0.006% (n = 340,000); AID 504937; further: potency means the concentration at half of the fitted maximal effect
Target sequence (P17405 47-631 limits assumed): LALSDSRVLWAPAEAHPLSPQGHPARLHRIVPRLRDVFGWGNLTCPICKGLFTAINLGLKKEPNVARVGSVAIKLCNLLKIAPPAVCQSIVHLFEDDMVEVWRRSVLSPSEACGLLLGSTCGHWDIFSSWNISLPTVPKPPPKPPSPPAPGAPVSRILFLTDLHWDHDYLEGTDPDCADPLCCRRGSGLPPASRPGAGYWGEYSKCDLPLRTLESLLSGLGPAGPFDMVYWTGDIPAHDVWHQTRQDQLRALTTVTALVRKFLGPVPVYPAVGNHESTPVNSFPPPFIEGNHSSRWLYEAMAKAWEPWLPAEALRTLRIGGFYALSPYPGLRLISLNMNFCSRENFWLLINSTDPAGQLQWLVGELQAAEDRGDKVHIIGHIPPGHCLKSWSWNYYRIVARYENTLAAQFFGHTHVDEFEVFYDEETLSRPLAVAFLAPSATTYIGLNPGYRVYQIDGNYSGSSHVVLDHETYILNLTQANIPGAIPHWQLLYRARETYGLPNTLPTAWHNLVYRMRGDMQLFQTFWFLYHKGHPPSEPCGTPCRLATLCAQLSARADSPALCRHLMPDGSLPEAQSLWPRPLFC
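Steps: dispense placental human ASM, pin compound, wait 10 min at room temperature, add HMU-PC0 substrate at 9 uM final, incubate 60 min at 37 °C, add stop solution raising pH to 10, read fluorescence.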
TGFb inhibitor = blocks TGF-b signaling | AID 588855 | HepG2 CAGA-GFP TGF-b/SMAD3 reporter, GFP fluorescence, 18 h; TGF-beta stimulated, 500 pg/mL final | Potency, µM (series often up to 46.1 µM), for inactives: at the highest dose activity, negative = inhibition, hits mostly inhibitors | actives 1.2% (n = 410,000); further: potency means the concentration at half of the fitted maximal effect; on the % scale 0 is the no-effect control and ±100 the full control effect; nearly all actives have a fitted effect of over 65% in size
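HEPG2 CAGA-GFP, 1000 cells/well; 2 h settle, 37 C; cpd via pin tool; TGF-b 500 pg/mL final; 18 h, 37 C; GFP imaging ex488/em500-530; %Activity normalised to -TGF-b and +DMSO controls; CRC fit, curve class.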
DT40 TDP1 no CPT = qHTS for Inhibitors of human tyrosyl-DNA phosphodiesterase 1 (TDP1): qHTS in cells in absence of CPT; DT40 Tdp1-/- hTDP1 cells, no CPT, ATP luminescence, 48 h; Potency, µM (doses to about 46.2 µM), without a hit: top-dose activity change, negative = growth inhibition, actives largely listed as inhibitors; actives 15% (n = 420,000); further: potency means the concentration at half of the fitted maximal effect; on the % scale 0 is the no-effect control and ±100 the full control effect; nearly all actives have a fitted effect of over 55% in size
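Chicken DT40 Tdp1-/- cells complemented with human TDP1, screened without camptothecin (DMSO vehicle only), 400 cells/well. Compounds pin-transferred, cells incubated at 37 °C for at least 48 hr. Growth read as ATP-dependent luminescence (CellTiter-Glo, 30 min at RT).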
TDP1 cell CPT = growth inhibition of DT40 Tdp1-/-;hTDP1 cells with camptothecin (screen for TDP1 inhibitors); chicken DT40 Tdp1-/-;hTDP1 cells + 20 nM CPT, ATP luminescence, 48 h; Potency, µM (titrated, usually from 46.2 µM), for inactives: at the highest dose activity change, negative = growth inhibition, most hits filed as inhibitors; actives 12% (n = 420,000); AID 686979; further: potency means the concentration at half of the fitted maximal effect; on the % scale 0 is the no-effect control and ±100 the full control effect; nearly all actives have a fitted effect of over 55% in size
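Chicken DT40 Tdp1-/- cells complemented with human TDP1, 400 cells/well, exposed to compounds plus 20 nM camptothecin for at least 48 h at 37 C; viability read as ATP content by CellTiter-Glo luminescence.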
IL1B secr inh = inhibitors of inflammasome signaling (IL-1 beta secretion); AID 743279; actives 4.7% (n = 360,000); THP-1 LPS/ATP IL-1B secretion, AlphaLISA, 16 h; hits give low values; activity change, % at 57.5 µM; in the data active means activity change below about -50%; inconclusive means mostly about -30% to -49%; further: on the % scale 0 is the no-effect control and ±100 the full control effect
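Secreted IL-1B measured by AlphaLISA bead assay after 16 h compound exposure of THP-1 cells; compounds (final up to 57.5 uM) added 1 h before LPS (250 ng/mL) and ATP (1.25 mM) stimulation; lower signal means less secretion.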
Active calls of the source: *; ? = inconclusive; . = no result given; [ ] = dose if it differs, or a comment. Unless noted, the call rests on the fitted dose curve; in most records, active means well fitted curve in the direction sought with a large enough effect; inconclusive means small, poorly fitted or top-dose-only effect, or another doubt; inactive means no such curve, though single readings can be large; an effect the other way counts as inactive or inconclusive.

SMILES	HepG2 tox	S-ASM inh	TGFb inhibitor	DT40 TDP1 no CPT	TDP1 cell CPT	IL1B secr inh
COc1cccc(CNC(=O)Cn2nc(C)n3c(cc4cc(C)ccc43)c2=O)c1OC	5.0%	.	-24.8%	-5.9%	-11.7%	.
COc1ccc(NC(=O)N(CCN2CCCC2)Cc2cc3cc(OC)c(OC)cc3[nH]c2=O)cc1	-2.7%	4.7%	0.7%	-25.2%	-9.4%	-7.9
COc1ccc(NC(C)=O)cc1S(=O)(=O)N1CCn2cccc2C1C (configuration not stated)	-4.9%	7.2%	-6.6%	6.8%	-5.7%	-8.5
Cc1cccc(N(Cc2ccccc2)C(=O)c2ccc(F)c(S(=O)(=O)N3CCOCC3)c2)c1	-1.8%	-3.5%	0.0%	?	?	-7.1
CC(C)CC1C(=O)N(Cc2cn(CCC3OCCO3)nn2)CCS(=O)(=O)N1Cc1ccc(-c2ccc(F)nc2)cc1 (configuration not stated)	2.2%	.	11.3%	-24.4%	0.3%	7.8
CCOc1cc(CNn2cnnc2SCC(=O)NC(C)(C)C)ccc1OCC(=O)NC(C)(C)C	4.2%	-2.2%	13.8%	18.4µM*	-5.6%	20.1
C=CCn1c(=N)n(CC(=O)c2ccc(Br)s2)c2ccccc21	-65.4%	-2.4%	?	18.4µM*	?	-74.4*
CCOCc1c(C(=O)Nc2ccc3nc(N4CCOCC4)sc3c2)oc2ccccc12	-38.7%	-11.1%	-23.9%	?	20.6µM*	-16.2
O=C(Nc1ccc(C(=O)N2CCN(c3ccc(F)cc3)CC2)cc1)c1nsc2ccccc12	-35.7%	.	29.1%	?	?	.
N#C/C(=C1/SC[C@@H](c2ccc(Cl)cc2Cl)S1)n1ccnc1	.	.	.	5.96µM*	4.73µM*	.
O=c1ccc(-c2ccccc2)nn1Cc1ccc(Cl)cc1	-24.3%	-3.2%	2.9%	16.4µM*	?	-27.0
Cc1ccccc1OC1CCN(C(=O)C2CCC(=O)N(C3CCCC3)C2)CC1 (configuration not stated)	-34.0%	-3.0%	?	14.6µM*	?	36.2
COCCn1c(SCC(=O)c2ccc(OC)cc2)nc2cc(C(=O)NC3CCCC3)ccc2c1=O	2.7%	.	-12.9%	-14.3%	2.6%	.
CCC1CN(CCNC(=O)c2ccc3c(c2)OCCO3)Cc2cc(OC)ccc2O1 (configuration not stated)	.	.	.	-25.2%	9.5%[9.04 µM]	.
COc1ccc(-c2noc(-c3ccccc3C(=O)Nc3cccc(OC)c3)n2)cc1	-0.4%	-27.1%	-2.5%	16.4µM*	?	-8.8
CCc1cccc(CC)c1NC(=O)CCS(=O)(=O)c1ccc(Br)s1	0.1%	.	-12.1%	-1.2%	0.2%	.
CC(=O)c1ccc(S(=O)(=O)NCCC(=O)NCCc2c[nH]c3ccccc23)cc1	-0.9%	2.9%	6.2%	?	?	0.0
Cc1cccc(N2CCN(C(=O)Cn3ccc4ccccc4c3=O)CC2)c1C	-26.0%	-4.4%	-7.4%	?	12.6µM*	-6.9
CNC1C(O)[C@@H]2OC(O[C@@H]3C(O)C(O)C(N)C[C@H]3N)C(N)C[C@H]2O[C@H]1O[C@@H]1OC(CO)C(N)C(O)C1O (some centres not stated)	.	.	.	-5.1%	0.6%	.
COc1ccc(N(C(=O)c2cc3ccccc3oc2=O)C2C=CS(=O)(=O)C2)cc1 (configuration not stated)	-10.9%	8.2%	-2.2%	1.4%	-5.6%	?
COc1ccc(Br)cc1CNC(=O)CSc1n[nH]c(-c2ccccc2)n1	-28.4%	.	?	20.6µM*	13µM*	.
CCCS(=O)(=O)NCCc1sc2nc(-c3ccc(Cl)cc3)nn2c1C	-38.3%	.	?	8.2µM*	5.17µM*	.
O=C(NCC(F)(F)F)C1C(=O)Nc2ccccc2C(=O)N1C1CCCC1 (configuration not stated)	.	.	.	-6.4%	6.4%	21.4
COc1ccc(OC(F)(F)F)cc1CC1(C)C(=O)Nc2ccc(S(=O)(=O)NC3CCCCC3)cc21 (configuration not stated)	-67.3%	.	?	?	20.6µM*	-21.5
Cc1cccc(CN2CCC(CNC(=O)Cn3ncc4c([nH]c5ccccc54)c3=O)CC2)c1	3.6%	3.8%	14.8%	2.8%	-10.8%	2.4
SMILES	HepG2 tox	S-ASM inh	TGFb inhibitor	DT40 TDP1 no CPT	TDP1 cell CPT	IL1B secr inh
Cc1ccc(/C=C/c2nc3ccccc3s2)s1	-57.6%	62.9%	-3.7%	-24.8%	-12.3%	-1.0
COc1ccccc1Cc1c(-c2ccc(F)cc2)nc2ccc(Cl)cn12	-9.9%	.	-16.7%	?	?	26.4
Cc1cc(C(=O)COC(=O)COc2ccccc2C#N)c(C)n1CC1CCCO1 (configuration not stated)	-4.4%	1.9%	-7.9%	19.1%	-7.9%	1.2
O=C(c1ccc(OC2CCN(C(=O)C3CC3)CC2)cc1)N(CCO)Cc1ccccc1	-15.0%	-3.4%	5.2%	-15.2%	-28.1%	33.6
O=C(O)c1ccc(N/N=C/C(Br)=C/c2ccccc2)cc1	-19.2%	-2.4%	-29.7%	7.31µM*	5.8µM*	-13.7
Cc1cc2cc(CCNC(=O)C(=O)c3c[nH]c4ccccc34)c(=O)[nH]c2cc1C	-19.8%	-28.2%	?	18.4µM*	14.6µM*	-56.3*
CCN(CCCNC(=O)CNC(=O)c1nn(-c2ccc(OC)c(OC)c2)c(=O)c2ccccc12)c1ccccc1	0.5%	2.0%	40.3%	18.4µM*	?	?
O=C(N/N=C/C(Br)=C/c1ccccc1)NC1CCCCC1	-60.3%	-14.8%	?	14.6µM*	9.2µM*	-94.1*
CCN(CC)c1ncnc2c1cnn2Cc1ccc(Cl)cc1	6.2%	2.5%	-15.2%	?	20.6µM*	?
CC1(C)Cc2ccccc2C(NN=C2CCCC2)=N1	-30.7%	9.0%	3.4%	-28.6%	10.4%	-0.4

Bioassay records from PubChem.
